From the supplement of paper PMC7411054
Structures can show the parent of a compound that is named as a salt.

How the values were obtained:
Assay in all cases: lowest phenotypically active concentration; higher = less potent
Conditions in all cases: treatment time: 24 h
[1] = test system: A549-TP53BP1-CLTA
Procedure, shortened: (§1)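 Live-cell features were measured per well and normalised to solvent control wells after fifteen gene-edited A549, HepG2 and WPMY1 reporter lines had been treated for 24 h at 0.3, 1, 3 or 9 µM in four wells each. A condition was deviating when ≥3 of 4 wells sat beyond the 95th percentile of control Euclidean distances. It was reproducible when the median replicate Pearson correlation exceeded the 95th percentile of non-replicates. Phenotypic activity demanded both.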

[2] = test system: HepG2-CANX-COX4
Procedure, shortened: as §1

[3] = test system: HepG2-GM130-SQSTM1
Procedure, shortened: as §1

[4] = test system: HepG2-TP53BP1-CLTA
Procedure, shortened: as §1

[5] = test system: HepG2-TUBA1B-RELA
Procedure, shortened: as §1

[6] = test system: WPMY1-ACTB-RAB5A
Procedure, shortened: as §1

[7] = test system: WPMY1-CANX-COX4
Procedure, shortened: as §1

[8] = test system: WPMY1-GM130-SQSTM1
Procedure, shortened: as §1

[9] = test system: WPMY1-TUBA1B-RELA
Procedure, shortened: as §1

[10] = test system: WPMY1-TP53BP1-CLTA
Procedure, shortened: as §1

Structure (SMILES): COc1cc2c(N3CCN(C(=O)Nc4ccc(OC(C)C)cc4)CC3)ncnc2cc1OCCCN1CCCCC1 [tandutinib]
- lowest phenotypically active concentration [1]: 9 µM
- lowest phenotypically active concentration [2]: 9 µM
- lowest phenotypically active concentration [3]: 9 µM
- lowest phenotypically active concentration [4]: 9 µM
- lowest phenotypically active concentration [5]: 3 µM
- lowest phenotypically active concentration [6]: 9 µM
- lowest phenotypically active concentration [7]: 9 µM
- lowest phenotypically active concentration [8]: 9 µM
- lowest phenotypically active concentration [9]: 9 µM

Structure (SMILES): O=C(NOC[C@H](O)CO)c1ccc(F)c(F)c1Nc1ccc(I)cc1F
- lowest phenotypically active concentration [1]: ≤ 0.3 µM
- lowest phenotypically active concentration [2]: ≤ 0.3 µM
- lowest phenotypically active concentration [3]: ≤ 0.3 µM
- lowest phenotypically active concentration [4]: ≤ 0.3 µM
- lowest phenotypically active concentration [5]: ≤ 0.3 µM
- lowest phenotypically active concentration [6]: 1 µM
- lowest phenotypically active concentration [8]: 3 µM
- lowest phenotypically active concentration [10]: 1 µM

Structure (SMILES): COc1cc2nc(N3CCN(C(=O)C4COc5ccccc5O4)CC3)nc(N)c2cc1OC (centres undefined) [doxazosin]
- lowest phenotypically active concentration [1]: 9 µM
- lowest phenotypically active concentration [3]: 9 µM
- lowest phenotypically active concentration [4]: 9 µM
- lowest phenotypically active concentration [5]: 9 µM
- lowest phenotypically active concentration [6]: 9 µM
- lowest phenotypically active concentration [7]: 9 µM
- lowest phenotypically active concentration [8]: ≤ 0.3 µM
- lowest phenotypically active concentration [10]: 9 µM

Structure (SMILES): N=C(N)c1ccc(OCCCCCOc2ccc(C(=N)N)cc2)cc1 [pentamidine]
- lowest phenotypically active concentration [1]: 3 µM
- lowest phenotypically active concentration [2]: 9 µM
- lowest phenotypically active concentration [4]: 9 µM
- lowest phenotypically active concentration [5]: 9 µM
- lowest phenotypically active concentration [8]: 9 µM

Structure (SMILES): CCCCCCCCCCNCCSSCc1ccc(Cl)cc1
- lowest phenotypically active concentration [1]: 9 µM
- lowest phenotypically active concentration [2]: 1 µM
- lowest phenotypically active concentration [3]: 9 µM
- lowest phenotypically active concentration [4]: 9 µM
- lowest phenotypically active concentration [5]: 3 µM
- lowest phenotypically active concentration [7]: 3 µM
- lowest phenotypically active concentration [8]: 9 µM
- lowest phenotypically active concentration [10]: 9 µM

Structure (SMILES): Cc1cc2c(F)c(Oc3ncnn4cc(OC[C@@H](C)O)c(C)c34)ccc2[nH]1 [brivanib]
- lowest phenotypically active concentration [1]: 9 µM
- lowest phenotypically active concentration [2]: 9 µM
- lowest phenotypically active concentration [3]: 9 µM
- lowest phenotypically active concentration [4]: 9 µM
- lowest phenotypically active concentration [5]: 9 µM
- lowest phenotypically active concentration [6]: 3 µM
- lowest phenotypically active concentration [7]: 9 µM
- lowest phenotypically active concentration [10]: 3 µM
- lowest phenotypically active concentration [9]: 9 µM

Structure (SMILES): N#CC[C@@H](C1CCCC1)n1cc(-c2ncnc3[nH]ccc23)cn1 [ruxolitinib-(S)]
- lowest phenotypically active concentration [1]: 9 µM
- lowest phenotypically active concentration [2]: 9 µM
- lowest phenotypically active concentration [3]: 9 µM
- lowest phenotypically active concentration [4]: 9 µM
- lowest phenotypically active concentration [5]: 9 µM
- lowest phenotypically active concentration [6]: 9 µM
- lowest phenotypically active concentration [7]: 9 µM
- lowest phenotypically active concentration [9]: 3 µM

Structure (SMILES): Cc1nc(Nc2ncc(C(=O)Nc3c(C)cccc3Cl)s2)cc(N2CCN(CCO)CC2)n1 [dasatinib]
- lowest phenotypically active concentration [1]: ≤ 0.3 µM
- lowest phenotypically active concentration [2]: ≤ 0.3 µM
- lowest phenotypically active concentration [3]: ≤ 0.3 µM
- lowest phenotypically active concentration [4]: ≤ 0.3 µM
- lowest phenotypically active concentration [5]: ≤ 0.3 µM
- lowest phenotypically active concentration [6]: ≤ 0.3 µM
- lowest phenotypically active concentration [7]: ≤ 0.3 µM
- lowest phenotypically active concentration [8]: ≤ 0.3 µM
- lowest phenotypically active concentration [10]: ≤ 0.3 µM
- lowest phenotypically active concentration [9]: ≤ 0.3 µM

Structure (SMILES): CC[C@]12CCCN3CCc4c(n(c5ccccc45)C(=O)C1)[C@@H]32 [Eburnamonine (-)]
- lowest phenotypically active concentration [1]: 9 µM
- lowest phenotypically active concentration [4]: 9 µM
- lowest phenotypically active concentration [5]: 9 µM
- lowest phenotypically active concentration [6]: 9 µM
- lowest phenotypically active concentration [7]: 9 µM
- lowest phenotypically active concentration [10]: 3 µM
- lowest phenotypically active concentration [9]: 9 µM

Structure (SMILES): CN1CCN([C@H]2CC[C@H](n3cc(-c4ccc(Oc5ccccc5)cc4)c4c(N)ncnc43)CC2)CC1
- lowest phenotypically active concentration [1]: ≤ 0.3 µM
- lowest phenotypically active concentration [2]: 1 µM
- lowest phenotypically active concentration [3]: ≤ 0.3 µM
- lowest phenotypically active concentration [4]: 1 µM
- lowest phenotypically active concentration [5]: ≤ 0.3 µM
- lowest phenotypically active concentration [6]: ≤ 0.3 µM
- lowest phenotypically active concentration [8]: ≤ 0.3 µM
- lowest phenotypically active concentration [10]: 1 µM
- lowest phenotypically active concentration [9]: ≤ 0.3 µM

Structure (SMILES): NC(=O)Nc1cc(-c2cccc(F)c2)sc1C(=O)N[C@H]1CCCNC1 [AZD 7762 hydrochloride]
- lowest phenotypically active concentration [1]: ≤ 0.3 µM
- lowest phenotypically active concentration [2]: 1 µM
- lowest phenotypically active concentration [3]: ≤ 0.3 µM
- lowest phenotypically active concentration [4]: ≤ 0.3 µM
- lowest phenotypically active concentration [5]: ≤ 0.3 µM
- lowest phenotypically active concentration [6]: ≤ 0.3 µM
- lowest phenotypically active concentration [7]: ≤ 0.3 µM
- lowest phenotypically active concentration [8]: 1 µM
- lowest phenotypically active concentration [10]: ≤ 0.3 µM
- lowest phenotypically active concentration [9]: ≤ 0.3 µM

Structure (SMILES): C/C=C1\NC(=O)[C@H]2CSSCCC=C[C@H](CC(=O)N[C@H](C(C)C)C(=O)N2)OC(=O)[C@H](C(C)C)NC1=O
- lowest phenotypically active concentration [1]: ≤ 0.3 µM
- lowest phenotypically active concentration [2]: ≤ 0.3 µM
- lowest phenotypically active concentration [3]: ≤ 0.3 µM
- lowest phenotypically active concentration [4]: ≤ 0.3 µM
- lowest phenotypically active concentration [5]: ≤ 0.3 µM
- lowest phenotypically active concentration [6]: ≤ 0.3 µM
- lowest phenotypically active concentration [7]: ≤ 0.3 µM
- lowest phenotypically active concentration [8]: ≤ 0.3 µM
- lowest phenotypically active concentration [10]: ≤ 0.3 µM
- lowest phenotypically active concentration [9]: ≤ 0.3 µM

Structure (SMILES): COc1cc(O)cc(O)c1C(=O)/C=C/c1ccccc1 [Cardamonin]
- lowest phenotypically active concentration [1]: 9 µM
- lowest phenotypically active concentration [2]: 9 µM
- lowest phenotypically active concentration [3]: 3 µM
- lowest phenotypically active concentration [5]: 9 µM
- lowest phenotypically active concentration [6]: 9 µM
- lowest phenotypically active concentration [7]: 9 µM
- lowest phenotypically active concentration [8]: 9 µM
- lowest phenotypically active concentration [10]: 9 µM
- lowest phenotypically active concentration [9]: 9 µM

Structure (SMILES): C=CC(=O)Nc1cccc(Nc2nc(Nc3ccc(Oc4ccnc(C(=O)NC)c4)cc3)ncc2F)c1
- lowest phenotypically active concentration [1]: 9 µM
- lowest phenotypically active concentration [3]: 9 µM
- lowest phenotypically active concentration [4]: 9 µM
- lowest phenotypically active concentration [5]: 9 µM
- lowest phenotypically active concentration [6]: 3 µM
- lowest phenotypically active concentration [7]: 9 µM
- lowest phenotypically active concentration [8]: 9 µM

Structure (SMILES): O=C1c2ccccc2-c2nc3nonc3nc21
- lowest phenotypically active concentration [1]: 3 µM
- lowest phenotypically active concentration [2]: ≤ 0.3 µM
- lowest phenotypically active concentration [3]: 3 µM
- lowest phenotypically active concentration [4]: 3 µM
- lowest phenotypically active concentration [5]: 3 µM
- lowest phenotypically active concentration [6]: 3 µM
- lowest phenotypically active concentration [7]: 9 µM
- lowest phenotypically active concentration [9]: 3 µM

Structure (SMILES): CC(C)(C)c1cc(NC(=O)Nc2ccc(-c3cn4c(n3)sc3cc(OCCN5CCOCC5)ccc34)cc2)no1 [quizartinib]
- lowest phenotypically active concentration [1]: 3 µM
- lowest phenotypically active concentration [3]: 3 µM
- lowest phenotypically active concentration [5]: 3 µM
- lowest phenotypically active concentration [6]: 3 µM
- lowest phenotypically active concentration [7]: 1 µM
- lowest phenotypically active concentration [8]: 9 µM
- lowest phenotypically active concentration [10]: 9 µM
- lowest phenotypically active concentration [9]: 3 µM

Structure (SMILES): CN(C)C(=O)C(CCN1CCC(O)(c2ccc(Cl)cc2)CC1)(c1ccccc1)c1ccccc1 [loperamide]
- lowest phenotypically active concentration [1]: 9 µM
- lowest phenotypically active concentration [3]: 9 µM
- lowest phenotypically active concentration [4]: 9 µM
- lowest phenotypically active concentration [5]: 3 µM
- lowest phenotypically active concentration [6]: 9 µM
- lowest phenotypically active concentration [7]: 9 µM
- lowest phenotypically active concentration [8]: 9 µM
- lowest phenotypically active concentration [10]: 9 µM
- lowest phenotypically active concentration [9]: 9 µM

Structure (SMILES): S=C(S)N1CCCC1 [Pyrrolidinedithiocarbamate ammonium]
- lowest phenotypically active concentration [1]: 9 µM
- lowest phenotypically active concentration [2]: 3 µM
- lowest phenotypically active concentration [3]: 9 µM
- lowest phenotypically active concentration [4]: 3 µM
- lowest phenotypically active concentration [5]: 9 µM
- lowest phenotypically active concentration [8]: 9 µM

Structure (SMILES): O=C(O)[C@]1(Cc2cccc(Nc3nccs3)n2)CC[C@@H](Oc2cccc(Cl)c2F)CC1
- lowest phenotypically active concentration [1]: 1 µM
- lowest phenotypically active concentration [2]: 1 µM
- lowest phenotypically active concentration [3]: ≤ 0.3 µM
- lowest phenotypically active concentration [4]: ≤ 0.3 µM
- lowest phenotypically active concentration [5]: ≤ 0.3 µM
- lowest phenotypically active concentration [6]: ≤ 0.3 µM
- lowest phenotypically active concentration [7]: 1 µM
- lowest phenotypically active concentration [10]: ≤ 0.3 µM
- lowest phenotypically active concentration [9]: ≤ 0.3 µM

Structure (SMILES): CN(C)CCCN1c2ccccc2Sc2ccc(Cl)cc21 [chlorpromazine]
- lowest phenotypically active concentration [1]: 9 µM
- lowest phenotypically active concentration [2]: 9 µM
- lowest phenotypically active concentration [3]: 9 µM
- lowest phenotypically active concentration [4]: 9 µM
- lowest phenotypically active concentration [5]: 9 µM
- lowest phenotypically active concentration [6]: 9 µM
- lowest phenotypically active concentration [7]: 9 µM
- lowest phenotypically active concentration [10]: 9 µM
- lowest phenotypically active concentration [9]: 9 µM

Structure (SMILES): O=C(Nc1ccc(-c2ccnc(Nc3ccc(N4CCOCC4)cc3)n2)cc1)[C@@H]1CCCN1
- lowest phenotypically active concentration [1]: 9 µM
- lowest phenotypically active concentration [2]: 3 µM
- lowest phenotypically active concentration [3]: 3 µM
- lowest phenotypically active concentration [4]: 9 µM
- lowest phenotypically active concentration [5]: 3 µM
- lowest phenotypically active concentration [6]: 3 µM
- lowest phenotypically active concentration [7]: 3 µM
- lowest phenotypically active concentration [8]: 3 µM
- lowest phenotypically active concentration [10]: 3 µM
- lowest phenotypically active concentration [9]: 3 µM

Structure (SMILES): CC(C)CNc1nc(-c2cccc3ncccc23)cn2c(-c3ccc(C(=O)NC4CC4)cc3)cnc12
- lowest phenotypically active concentration [1]: 1 µM
- lowest phenotypically active concentration [2]: 1 µM
- lowest phenotypically active concentration [3]: 1 µM
- lowest phenotypically active concentration [4]: 1 µM
- lowest phenotypically active concentration [5]: 1 µM
- lowest phenotypically active concentration [6]: 1 µM
- lowest phenotypically active concentration [8]: 1 µM
- lowest phenotypically active concentration [10]: 1 µM
